{"source": "PubChem BioAssay", "note": "Several values for one entry are separate records, joined by “and”; a condition that tells them apart may be missing. Equal values may be shown once. Some structures have more than one record in an assay (separate samples or runs), and their calls can disagree. Activity calls are given as the source filed them. Also: test concentration not given here."}
{"assay": "yeast growth modulation, basal conditions, primary screen, YJM789 clinical isolate, OD600, 24 h (AID 1089);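 also: growth of clinical yeast isolate S. cerevisiae YJM 789 seeded 1000 cells per well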", "settings": "S. cerevisiae YJM789 growth, higher = more signal, called active from +8 up or from −8 down"}
{"smiles": "CCOC(=O)[C@@H]1CC=C2CC1C(=O)N1CCC[C@@H]1[C@H]2O[Si](C)(C)C(C)(C)C", "note": "(stereo not given in full)", "z-score": "-0.541 (inactive) and -2.68 (inactive)"}
{"smiles": "CCOC(=O)[C@@H]1CC2O[C@]23C[C@@H]1C(=O)N1CCC[C@@H]1[C@H]3O[Si](C)(C)C(C)(C)C", "note": "(stereo not given in full)", "z-score": "-0.418 (inactive) and -1.22 (inactive)"}
{"smiles": "Cc1ccc(S(=O)(=O)OC[C@@H]2CN3[C@@H](CC[C@@H](C)[C@@H]3c3ccc(Br)cc3)C(=O)O2)cc1", "z-score": "-0.464 (inactive) and 0.544 (inactive)"}
{"smiles": "COC(=O)C1=C(C)N(Cc2ccccc2)[C@]23O[C@](C(=O)OC)(C(=O)N2[C@@H]1c1ccccc1)[C@H]1C(=O)N(c2ccccc2)C(=O)[C@H]13", "z-score": "0.434 (inactive) and 0.397 (inactive)"}
{"smiles": "CCOC(=O)c1ccc(NC(=O)O[C@H]2[C@H](OC(=O)Nc3ccccc3)[C@H](OC(=O)Nc3ccccc3)[C@@H](OC)O[C@@H]2CO)cc1", "z-score": "1.65 (inactive) and 0.863 (inactive)"}
{"smiles": "C[N+](C)(C)CCCCCCNC(=O)[C@H]1C[C@H]2C(=O)N[C@@H](CCCC[N+](C)(C)C)C(=O)N2[C@H]1c1ccc(O)cc1", "z-score": "0.166 (inactive) and 0.547 (inactive)"}
{"smiles": "Cc1ccc(S(=O)(=O)N[C@@H]2COC(=O)CC=C[C@@H](C)[C@@H]3C=C[C@H](O)[C@@H](COC(=O)CC=C[C@H]2C)O3)cc1", "z-score": "-0.147 (inactive) and -0.184 (inactive)"}
{"smiles": "CCCNC(=O)OC[C@H]1O[C@H](CCON=C(C)CCC(=O)OC[C@H]2O[C@H](C#Cc3ccccc3)C=C[C@@H]2Oc2ccc(C)cc2)C=C[C@@H]1Oc1ccc(OC)cc1", "z-score": "-0.142 (inactive)"}
{"smiles": "C=CCN(CCCC)C(=O)C1N(C(C)(C)CO)C(=O)C2C(C(=O)O)C3C=CC21O3", "note": "(stereo not given)", "z-score": "-0.412 (inactive) and 0.0394 (inactive)"}
{"smiles": "C=C[C@@H](C)[C@H](O)c1ccc(O)c2ccccc12", "z-score": "-0.647 (inactive) and -0.84 (inactive)"}
{"smiles": "C=CCN(Cc1ccccc1)C(=O)C1N(C(C)(C)CO)C(=O)C2C(C(=O)O)C3C=CC21O3", "note": "(stereo not given)", "z-score": "-0.421 (inactive) and -0.475 (inactive)"}
{"smiles": "C=CC[C@H](O)c1ccc(OCCO)cc1", "z-score": "-0.192 (inactive) and -0.831 (inactive)"}
{"smiles": "C=CCN(C(=O)C(c1cccs1)N(C(=O)/C=C\\C(=O)O)c1ccc(CCO)cc1)c1ccc(OC)cc1", "note": "(stereo not given)", "z-score": "-0.755 (inactive) and 0.13 (inactive)"}
{"smiles": "C=CC[C@@H](O)c1ccc(OCCO)cc1", "z-score": "-2.53 (inactive) and -2.22 (inactive)"}
{"smiles": "C=CCN(C(=O)C1N(CCCCCCO)C(=O)C2C(C(=O)O)C3C=CC21O3)c1ccc(OC)cc1", "note": "(stereo not given)", "z-score": "-0.943 (inactive) and -0.7 (inactive)"}
{"smiles": "COC(=O)C1=C(C)N(Cc2ccccc2)C2=C(C(=O)c3ccccc3)[C@H](c3ccccc3)[C@@](O)(C(=O)OC)C(=O)N2[C@@H]1c1ccccc1", "z-score": "0.504 (inactive) and 0.653 (inactive)"}
{"smiles": "Cc1ccc(S(=O)(=O)N[C@H]2COC(=O)[C@@H](C)COC(=O)[C@H](C)NC(=O)CC=C[C@H]2C)cc1", "z-score": "-0.0016 (inactive)"}
{"assay": "fission yeast growth modulation, primary screen, strain 972, OD600, 24 h, no modulator (AID 1090);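 also: basal condition with compound alone and no growth modifier present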", "settings": "S. pombe 972 growth, higher = more signal, called active from +8 up or from −8 down"}
{"smiles": "C=CCN(CCCC)C(=O)C1N(c2ccc(CCO)cc2)C(=O)C2C(C(=O)O)C3C=CC21O3", "note": "(stereo not given)", "z-score": "-0.261 (inactive) and -0.527 (inactive)"}
{"smiles": "COC(=O)C1=C(C)N(Cc2ccccc2)C2=C3C(=O)N(c4ccccc4)C(=O)[C@@H]3[C@@](O)(C(=O)OC)C(=O)N2[C@@H]1c1ccccc1", "z-score": "-1.52 (inactive) and -2.29 (inactive)"}
{"smiles": "CCC[C@@H]1C[C@@]1(CCC)[C@@H](NC(=O)c1ccc(-c2ccccc2)cc1)c1cccc(Cl)c1", "z-score": "-12.7 (active) and 1.75 (inactive)"}
{"smiles": "C=CCN(C(=O)C(c1cccs1)N(C(=O)/C=C\\C(=O)O)c1ccc(CCO)cc1)C(C)(C)C", "note": "(stereo not given)", "z-score": "-0.701 (inactive) and 0.442 (inactive)"}
{"smiles": "C=CCN(Cc1ccccc1)C(=O)C1N(CCCCCCO)C(=O)C2C(C(=O)O)C3C=CC21O3", "note": "(stereo not given)", "z-score": "0.624 (inactive) and -0.642 (inactive)"}
{"smiles": "COc1ccc(COC(=O)NN=C2C[C@@H](O)[C@@H](O)[C@@H]3[C@@H]4C(=O)N(C(C)(C)C)C(=O)[C@@H]4CC[C@H]23)cc1", "z-score": "-1.05 (inactive)"}
{"smiles": "O=C1NC(=O)C2C1C=CC(C(O)c1ccc([N+](=O)[O-])cc1)N2Nc1ccc(Cl)cc1Cl", "note": "(stereo not given)", "z-score": "-1.46 (inactive) and -1.07 (inactive)"}
{"smiles": "COC(=O)C1=C(C)N(Cc2ccccc2)C2=C3C(=O)CCC[C@@H]3[C@@](O)(C(=O)OC)C(=O)N2[C@@H]1c1ccccc1", "z-score": "-1.66 (inactive) and -4.18 (inactive)"}
{"smiles": "C[N+](C)(C)CCCCNC(=O)[C@H]1C[C@H]2C(=O)N[C@@H](CCCC[N+](C)(C)C)C(=O)N2[C@H]1c1cccc(OCCO)c1", "z-score": "-0.0107 (inactive) and -0.805 (inactive)"}
{"smiles": "C=CCN(CCCCC)C(=O)C1N(c2ccc(CCO)cc2)C(=O)C2C(C(=O)O)C3C=CC21O3", "note": "(stereo not given)", "z-score": "-0.804 (inactive) and 0.336 (inactive)"}
{"smiles": "CC(C)C(=O)N[C@@H]1CCCN1C(=O)C=Cc1ccccc1", "z-score": "-0.0986 (inactive)"}
{"smiles": "C[C@@H](ON=C1[C@H]2CCn3c(=O)n(-c4ccccc4)c(=O)n3[C@H]2[C@H](O)[C@@H]2O[C@H]12)c1cn([C@H](CO)Cc2ccccc2)nn1", "z-score": "-0.165 (inactive)"}
{"smiles": "C=CCN1C(=O)[C@]2(O[C@H](CCn3cc(CCO)nn3)[C@@H]([Si](C)(C)c3ccc(OC)cc3)[C@@H]2C)c2cc(N3C(=O)c4cccc5cccc3c45)ccc21", "z-score": "1.82 (inactive) and 1.64 (inactive)"}
{"smiles": "COC(=O)[C@@]1(Cc2ccc(F)cc2)[C@H]2c3cc(C(=O)N4CCCC4)n(Cc4c(CO)[nH]cc(C)c4=O)c3C[C@H]2CN1C(=O)c1ccccc1", "z-score": "1.36 (inactive) and 1.39 (inactive)"}
{"smiles": "C=CCN(CCCCC)C(=O)C1N(c2c(Cl)cccc2CO)C(=O)C2C(C(=O)O)C3C=CC21O3", "note": "(stereo not given)", "z-score": "-0.456 (inactive) and -0.0109 (inactive)"}
{"smiles": "C=CCN(C(=O)C1N(c2c(Cl)cccc2CO)C(=O)C2C(C(=O)O)C3C=CC21O3)C(C)(C)C", "note": "(stereo not given)", "z-score": "0.857 (inactive) and -1.43 (inactive)"}
{"smiles": "COC(=O)[C@@]1(Cc2ccc(OC)cc2)[C@H]2c3cc(C(=O)N(C)C)n(Cc4ccc(O)c(OC)c4)c3C[C@H]2CN1C(=O)c1ccccc1", "z-score": "1.08 (inactive) and 1.73 (inactive)"}
{"smiles": "C=CCN(C(=O)C1N(C(C)(C)CO)C(=O)C2C(C(=O)O)C3C=CC21O3)c1ccc(OC)cc1", "note": "(stereo not given)", "z-score": "-1.08 (inactive) and 0.202 (inactive)"}
{"smiles": "C[N+](C)(C)CCCCNC(=O)[C@@H]1C[C@@H]2C(=O)N[C@@H](CCCC[N+](C)(C)C)C(=O)N2[C@@H]1c1cccc(OCCO)c1", "z-score": "-0.352 (inactive) and -0.297 (inactive)"}
{"smiles": "CCCC[C@@H]1CN2[C@@H](CC[C@@H](C)[C@@H]2c2ccc(Br)cc2)C(=O)O1", "z-score": "-17.2 (active) and -6.6 (inactive)"}
{"smiles": "CCN1C(=O)[C@H]2[C@H]3[C@H](O)[C@H](O)CC(=NOC)[C@@H]3CC[C@H]2C1=O", "z-score": "-1.9 (inactive)"}
{"smiles": "C=C[C@H](OC)[C@@H](O)c1ccc(OCCO)cc1", "z-score": "0.363 (inactive) and -0.412 (inactive)"}
{"smiles": "COC(=O)C1=C(C)N(Cc2ccccc2)[C@]23O[C@](C(=O)OC)(C(=O)N2[C@@H]1c1ccccc1)[C@@H](c1ccccc1)[C@@H]3C(=O)c1ccccc1", "z-score": "-3.18 (inactive) and -1.19 (inactive)"}
{"smiles": "CCOC(=O)[C@@H]1CC=C2CC1C(=O)N1CCC[C@@H]1[C@H]2O[Si](C)(C)C(C)(C)C", "note": "(stereo not given in full)", "z-score": "-1.43 (inactive) and -19.5 (active)"}
{"smiles": "CCOC(=O)[C@@H]1CC2O[C@]23C[C@@H]1C(=O)N1CCC[C@@H]1[C@H]3O[Si](C)(C)C(C)(C)C", "note": "(stereo not given in full)", "z-score": "-1.05 (inactive) and -0.791 (inactive)"}
{"smiles": "Cc1ccc(S(=O)(=O)OC[C@@H]2CN3[C@@H](CC[C@@H](C)[C@@H]3c3ccc(Br)cc3)C(=O)O2)cc1", "z-score": "-0.252 (inactive) and 0.102 (inactive)"}
{"smiles": "COC(=O)C1=C(C)N(Cc2ccccc2)[C@]23O[C@](C(=O)OC)(C(=O)N2[C@@H]1c1ccccc1)[C@H]1C(=O)N(c2ccccc2)C(=O)[C@H]13", "z-score": "-0.261 (inactive) and -0.858 (inactive)"}
{"smiles": "CCOC(=O)c1ccc(NC(=O)O[C@H]2[C@H](OC(=O)Nc3ccccc3)[C@H](OC(=O)Nc3ccccc3)[C@@H](OC)O[C@@H]2CO)cc1", "z-score": "1.87 (inactive) and 1.43 (inactive)"}
{"smiles": "C[N+](C)(C)CCCCCCNC(=O)[C@H]1C[C@H]2C(=O)N[C@@H](CCCC[N+](C)(C)C)C(=O)N2[C@H]1c1ccc(O)cc1", "z-score": "0.268 (inactive) and -0.656 (inactive)"}
{"smiles": "Cc1ccc(S(=O)(=O)N[C@@H]2COC(=O)CC=C[C@@H](C)[C@@H]3C=C[C@H](O)[C@@H](COC(=O)CC=C[C@H]2C)O3)cc1", "z-score": "-0.349 (inactive) and -0.549 (inactive)"}
{"smiles": "CCCNC(=O)OC[C@H]1O[C@H](CCON=C(C)CCC(=O)OC[C@H]2O[C@H](C#Cc3ccccc3)C=C[C@@H]2Oc2ccc(C)cc2)C=C[C@@H]1Oc1ccc(OC)cc1", "z-score": "-0.0152 (inactive)"}
{"smiles": "C=CCN(CCCC)C(=O)C1N(C(C)(C)CO)C(=O)C2C(C(=O)O)C3C=CC21O3", "note": "(stereo not given)", "z-score": "0.0945 (inactive) and 0.0925 (inactive)"}
{"smiles": "C=C[C@@H](C)[C@H](O)c1ccc(O)c2ccccc12", "z-score": "-7.96 (inactive) and -7.6 (inactive)"}
